From PubChem BioAssay
Values without a mark were called inactive. No rule for the calls is given here.

target: Pantothenate synthetase (Mycobacterium tuberculosis (strain ATCC 25618 / H37Rv)) (UniProt P9WIL5); test: Coupled enzyme confirmation of inhibitors against recombinant Mtb PanC (AID 375); settings: coupled enzyme assay; at 10 µM, stronger effect = higher value;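 also: 0% = full reaction with vehicle and 100% = no enzyme background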
Sequence (P9WIL5 whole entry, looked up): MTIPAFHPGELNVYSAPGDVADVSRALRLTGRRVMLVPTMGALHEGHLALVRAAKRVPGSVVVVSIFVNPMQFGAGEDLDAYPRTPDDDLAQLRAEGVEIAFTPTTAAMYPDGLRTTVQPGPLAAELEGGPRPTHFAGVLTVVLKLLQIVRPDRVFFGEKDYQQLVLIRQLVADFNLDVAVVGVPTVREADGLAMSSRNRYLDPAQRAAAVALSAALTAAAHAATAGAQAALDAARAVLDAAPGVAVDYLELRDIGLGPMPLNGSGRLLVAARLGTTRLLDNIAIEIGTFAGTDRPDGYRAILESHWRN

Structure (SMILES)	inhibition [%]
CC(OC(=O)CNC(=O)C12CC3CC(CC(C3)C1)C2)C(=O)Nc1ccc(N2CCOCC2)cc1 (stereo unspecified)	0
COc1ccc(CN(CCN(C)C)c2ccccn2)cc1	4
COc1ccc(N(CC(=O)N2CCN(Cc3ccc4c(c3)OCO4)CC2)S(C)(=O)=O)cc1OC	5
Cc1c2cnn(CC(=O)N3CCN(c4ncccn4)CC3)c(=O)c2c(C)n1Cc1ccc(F)cc1	0
O=S(=O)(c1ccc(OCC(O)CN2CCC(Cc3ccccc3)CC2)cc1)N1CCOCC1 (stereo unspecified)	1
C[C@]12CC[C@@H]3c4ccc(O)cc4C(=O)C[C@H]3[C@@H]1CC[C@@H]2O	0
S=c1[nH]nc(-c2ccccc2)n1C1C=CCCC1 (stereo unspecified)	0
CCOc1ccc2c(c1)sc1nc(C(=O)OC)cc(=O)n12	0
CCOc1ncccc1C(=O)OCC(=O)Nc1ncc(C(F)(F)F)cc1Cl	1
CC(=O)Nc1ccc(-c2cc3ccccc3o2)cc1	8
COc1ccc2cc(CN(CCO)C(=O)c3ccc(Br)cc3)c(=O)[nH]c2c1	14
CC(C)(C)C(=O)N=C1SC2CS(=O)(=O)CC2N1c1ccc2c(c1)OCO2 (stereo unspecified)	0
CC(=O)Nc1ccc(S(=O)(=O)N(CC(=O)O)Cc2ccccc2)cc1	7
O=c1c(F)cn(C2CCCO2)c(=O)n1Cc1c(F)cccc1Cl (stereo unspecified)	0
Cc1ccc(CN2C(=O)CCC2C(=O)NC2CCCC2)cc1 (stereo unspecified)	0
COc1ccccc1N1CCN(C(=O)c2cc(-c3ccc(Cl)c(Cl)c3)on2)CC1	0
